# Results as given in PubChem BioAssay.
# Activity calls are given as the source filed them.
# How the values were obtained:
# [1] = compound effects on lung adenocarcinoma cell viability – A549, calcein-AM fluorescence, 48 h, basal, profiling panel (AID 1162); conditions: higher = more signal
# [2] = compound effects on differentiated 3T3-L1 adipocyte viability – cell-based, 3T3-L1 adipocytes, calcein-AM fluorescence, 48 h, basal, profiling panel (AID 1163); conditions: 3T3-L1 adipocytes viability, higher = more signal
# [3] = compound effects on hepatocellular carcinoma cell viability – HepG2, calcein-AM fluorescence, 48 h, basal, profiling panel (AID 1164); conditions: higher = more signal
# [4] = compound effects on multiple myeloma cell viability – MM1S, calcein-AM fluorescence, 48 h, basal, profiling panel (AID 1165); conditions: higher = more signal
# [5] = calcein-AM signal in unstimulated myeloma cells – cell-based, calcein-AM fluorescence, 48 h, PK04 Diversity Set, profiling panel (AID 1166); conditions: RPMI8226 myeloma viability, higher = more signal;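 further: cells grown under basal conditions without added stimulus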
# [6] = JC-1 mitochondrial signal, unstimulated HepG2 cells – cell-based, JC-1 fluorescence, 24 h, 100 nL compound, profiling panel (AID 1167); conditions: HepG2 mitochondrial potential, higher = more signal
# [7] = JC-1 mitochondrial signal, unstimulated adipocytes – cell-based, JC-1 fluorescence, 3T3-L1 adipocytes, 24 h, 100 nL compound, profiling panel (AID 1168); conditions: JC-1 mitochondrial fluorescence, higher = more signal, called active from +8 up or from −8 down
# [8] = JC-1 mitochondrial signal, unstimulated myeloma cells – cell-based, JC-1 fluorescence, RPMI8226, 24 h, 100 nL compound, profiling panel (AID 1169); conditions: JC-1 mitochondrial potential fluorescence, higher = more signal
# [9] = JC-1 mitochondrial signal, unstimulated MM1S myeloma – cell-based, JC-1 fluorescence, 24 h, 100 nL compound, profiling panel (AID 1170); conditions: MM1S mitochondrial potential, higher = more signal
# [10] = resazurin metabolic signal in A549 cells – cell-based, resazurin fluorescence, 24 h, PK04 Diversity Set, profiling panel (AID 1171); conditions: A549 viability, higher = more signal, called active from +8 up or from −8 down
# Further: test concentration not given here.
Structure (SMILES),z-score [1],z-score [2],z-score [3],z-score [4],z-score [5],z-score [6],z-score [7],z-score [8],z-score [9],z-score [10]
CO[C@H]1O[C@H](CO)[C@@H](OC(=O)Nc2ccc(Oc3ccccc3)cc2)[C@H](OC(=O)Nc2ccccc2-c2ccccc2)[C@@H]1OC(=O)Nc1ccccc1-c1ccccc1,-0.0685,0.0358,-0.61,-0.443,-0.612,0.319,2.46 (inactive),-1.13,0.267,-0.41 (inactive)
COC(=O)C1(Cc2ccccc2)C=C2C(=C(C(C)C)C(=O)C2C)CN1 (stereo not given),-0.859,0.575,-1.75,-1.89,-1.53,-1,-1.76 (inactive),0.838,0.0816,-1.33 (inactive)
CN(C)C(=O)[C@@]1(Cc2ccccc2N=[N+]=[N-])COC(c2ccc(OCCCO)cc2)=N1,1.69,-0.541,1.32,-0.257,0.192,1.4,0.0922 (inactive),-0.934,-1.23,0.325 (inactive)
CCCCN1CC=CC23O[C@@H]4/C=C\CCC(C)OC(=O)C4[C@H]2C(=O)N(CCCCCCO)[C@@H]3C1=O (stereo not given in full),-0.0164,0.736,1.11,1.79,-0.273,0.375,0.145 (inactive),0.336,-0.563,0.254 (inactive)
COc1cc2c(cc1O)C(C)N(Cc1cc3c(cc1Br)OCO3)CC2 (stereo not given),-0.279,0.453,-0.346,-0.981,-0.308,-0.378,0.168 (inactive),-0.481,0.71,-0.807 (inactive)
COc1ccc(NN2C(C(O)c3ccccn3)C=CC3C(=O)N(C4CCCCC4)C(=O)C32)cc1 (stereo not given),-0.834,0.23,1.44,-1.3,-3.2,-0.645,-0.089 (inactive),0.201,-1.51,0.342 (inactive)
COc1ccc(C(O)C2C=CC3C(=O)N(c4ccccc4)C(=O)C3N2Nc2ccccc2)cc1OCc1ccccc1 (stereo not given),0.677,-1.4,1.29,0.337,-0.29,-1.02,-0.514 (inactive),-0.307,-0.699,0.789 (inactive)
COc1ccc(C(O)C2C=CC3C(=O)N(c4ccccc4)C(=O)C3N2Nc2ccc(C#N)cc2)c2ccccc12 (stereo not given),-0.716,-1.07,0.66,0.395,-1.04,-1.56,-0.246 (inactive),0.423,-0.117,0.0226 (inactive)
O=C1C2C=CC(C(O)c3cc(C(F)(F)F)cc(C(F)(F)F)c3)N(Nc3ccc([N+](=O)[O-])cc3)C2C(=O)N1c1ccccc1 (stereo not given),-1.61,0.294,-3.51,-2.62,-4.06,-0.982,-0.699 (inactive),-1.03,-1.99,-0.0362 (inactive)
COCCOC(=O)N1C(=O)[C@@]2(c3ccccc31)[C@H](C(=O)N1CCN(c3ncccn3)CC1)[C@H]1C(=O)O[C@H](c3ccccc3)[C@H](c3ccccc3)N1[C@@H]2c1ccc(OCCO)cc1,1.16,-0.069,1.39,-0.198,-0.156,1.38,0.865 (inactive),-0.459,-1.27,0.218 (inactive)
O=C1NC(=O)C2C1C=CC(C(O)c1cc(C(F)(F)F)cc(C(F)(F)F)c1)N2Nc1ccc(Cl)cc1Cl (stereo not given),-3.02,0.0578,-2.76,-3.69,-3.56,-2.94,-1.19 (inactive),-0.387,0.4,-1.24 (inactive)
CC(C)N1C(=O)[C@@]2(c3ccc([N+](=O)[O-])cc3)CC(=O)N(C3CCCCC3)[C@@H]2c2ccc(CO)cc21,-0.0841,-0.0435,-0.647,-0.331,0.311,-0.0357,-0.14 (inactive),-0.0593,-0.843,2.09 (inactive)
CC(=O)n1cc(C(O)C2C=CC3C(=O)N(c4ccccc4)C(=O)C3N2Nc2ccccc2)c2ccccc21 (stereo not given),-0.8,0.174,0.374,-1.06,-1.19,-2.16,-0.349 (inactive),-0.502,-0.969,-1.05 (inactive)
[N-]=[N+]=Nc1ccccc1C[C@]1(C(=O)NCc2ccccc2)N=C(c2ccc(OCCCO)cc2)O[C@H]1c1ccccc1,-1.66,-0.651,-1.14,-2.41,-2.86,1.88,-0.095 (inactive),-1.13,-1.73,-0.395 (inactive)
NC(=O)NCC#Cc1ccc2c(c1)[C@]1(C(=O)N2)[C@H](C(=O)O)[C@H]2C(=O)O[C@H](c3ccccc3)[C@H](c3ccccc3)N2[C@@H]1c1ccccc1OCCO,0.789,1.03,0.728,1.33,1.35,-0.867,-0.377 (inactive),-0.0612,0.997,0.877 (inactive)
C=CCOC(=O)[C@@H]1[C@H]2C(=O)O[C@H](c3ccccc3)[C@H](c3ccccc3)N2[C@H](c2ccc(OCCOC(=O)[C@H]3C[C@H]4C(=O)N[C@@H](CCCC[N+](C)(C)C)C(=O)N4[C@H]3c3ccc(O)cc3)cc2)[C@@]12C(=O)Nc1ccc(I)cc12,-0.105,-1.19,-0.591,-0.477,-0.362,-2.03,0.178 (inactive),-0.275,-1.13,-0.173 (inactive)
CN1C(=O)C2C=CC(C(O)c3c(F)cccc3Cl)N(Nc3ccccc3)C2C1=O (stereo not given),-0.635,-0.924,-1.18,0.161,-1.42,-1.4,-0.144 (inactive),-0.725,0.302,-0.31 (inactive)
O=C1NC(=O)C2C1C=CC(C(O)c1ccc(Br)cc1)N2Nc1ccccn1 (stereo not given),0.636,0.805,0.909,-0.0483,-0.767,-0.169,0.195 (inactive),0.698,-0.273,-1.58 (inactive)
CC(C)N1CC=CC23O[C@@H]4C=CCOC(=O)[C@@H]4[C@H]2C(=O)N(C(C)CO)[C@@H]3C1=O (stereo not given in full),-0.327,-0.153,-0.719,1.15,-0.186,-0.664,-0.668 (inactive),-0.166,0.462,0.226 (inactive)
CC(C)(C)OC(=O)CC[C@]1(C(=O)N2CCOCC2)N=C(c2ccc(OCCCO)cc2)O[C@H]1c1ccccc1,0.134,0.233,1.01,1.38,0.0928,0.839,0.453 (inactive),0.0149,-0.703,-0.743 (inactive)
CN1C(=O)C2C(C1=O)C1C=C(c3ccc(CO)cc3)C2C(c2cccs2)N1Cc1cccc(OC(F)(F)F)c1 (stereo not given),0.567,1.25,-0.617,-0.314,-2.96,-1.71,-1.12 (inactive),-0.722,-0.556,-0.665 (inactive)
O=C1O[C@@H](c2ccccc2)[C@@H](c2ccccc2)N2[C@@H](c3ccccc3OCCO)[C@]3(C(=O)Nc4ccccc43)[C@@H](C(=O)NC[C@H](O)c3ccccc3)[C@H]12,-1.53,0.0155,-3.94,-3.32,-4.54,-1.64,0.305 (inactive),-1.22,-2.09,-1.99 (inactive)
CC(C)CN1C(=O)[C@@]2(c3ccc([N+](=O)[O-])cc3)CC(=O)N(CC34CC5CC(CC(C5)C3)C4)[C@@H]2c2ccc(CO)cc21,-0.181,1.04,-0.744,-0.0484,-0.544,-0.849,-0.316 (inactive),0.833,-2.29,-0.186 (inactive)
CCC[C@@H]1C[C@@]1(CCC)[C@@H](NP(=O)(c1ccccc1)c1ccccc1)c1ccc(Cl)cc1,-1.19,-1.03,-1.99,-1.45,-2.28,-4.09,-0.876 (inactive),-0.618,-1.81,0.419 (inactive)
Cc1ccc(C(C)CC(O)C2C=CC3C(=O)N(c4ccccc4)C(=O)C3N2Nc2ccc(C(C)C)cc2)o1 (stereo not given),-1.12,-0.279,0.137,-1.41,-1.19,-2.29,-1.44 (inactive),-0.778,0.772,-0.634 (inactive)
COC(=O)C[C@H]1O[C@]2(C(=O)N(C)c3ccccc32)[C@@H](C)[C@@H]1[Si](C)(C)c1ccc(C)cc1,-1.55,0.163,-0.151,-1.5,-4.12,-0.39,0.329 (inactive),-0.991,0.413,-0.447 (inactive)
CCOC(=O)C[C@H]1[C@H](OC(=O)c2ccc(-c3ccccc3)cc2)[C@@H](NC(=O)c2ccc3ccccc3c2)c2cc(OCCCO)ccc2N1C(=O)c1ccc2ccccc2n1,0.245,0.543,-0.573,0.477,-1.06,1.33,1.26 (inactive),0.729,0.164,0.094 (inactive)
C=CC1c2cc(O)c(OC)cc2CCN1Cc1sc2ccccc2c1Cl (stereo not given),-4.28,0.155,-4.42,-3.24,-4.45,-3.08,-0.224 (inactive),-0.811,-0.358,-0.784 (inactive)
C=CCC(OC(C)=O)[C@@H]1[C@@H](N(Cc2cc3ccccc3o2)C(=O)c2ccc(C)cc2)c2cc(OCCCO)ccc2N1C(=O)Cc1ccc2ccccc2c1 (stereo not given in full),2.34,0.133,1.18,-0.623,-0.802,3.42,-0.577 (inactive),0.0031,0.718,1.65 (inactive)
